# JNK3 blocker – inhibitors of human JNK3 kinase | purified JNK3 kinase activity, HTS | inhibition, % at 8 µM | 60,000 compounds, 0.61% hits | AID 746; in the data active means inhibition above about 17%;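 further: 0% = DMSO and 100% = reference inhibitor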
# Cdc25B inh – human M-phase inducer phosphatase 2 inhibition; AID 368; recombinant Cdc25B, OMFP fluorescence Ex485/Em525; P30305; inhibition, %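 (compounds tested at 10 µM final in the well)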; 65,000 compounds, 0.1% hits; in the data active means inhibition above about 50%
# Target sequence (P30305 whole entry, looked up): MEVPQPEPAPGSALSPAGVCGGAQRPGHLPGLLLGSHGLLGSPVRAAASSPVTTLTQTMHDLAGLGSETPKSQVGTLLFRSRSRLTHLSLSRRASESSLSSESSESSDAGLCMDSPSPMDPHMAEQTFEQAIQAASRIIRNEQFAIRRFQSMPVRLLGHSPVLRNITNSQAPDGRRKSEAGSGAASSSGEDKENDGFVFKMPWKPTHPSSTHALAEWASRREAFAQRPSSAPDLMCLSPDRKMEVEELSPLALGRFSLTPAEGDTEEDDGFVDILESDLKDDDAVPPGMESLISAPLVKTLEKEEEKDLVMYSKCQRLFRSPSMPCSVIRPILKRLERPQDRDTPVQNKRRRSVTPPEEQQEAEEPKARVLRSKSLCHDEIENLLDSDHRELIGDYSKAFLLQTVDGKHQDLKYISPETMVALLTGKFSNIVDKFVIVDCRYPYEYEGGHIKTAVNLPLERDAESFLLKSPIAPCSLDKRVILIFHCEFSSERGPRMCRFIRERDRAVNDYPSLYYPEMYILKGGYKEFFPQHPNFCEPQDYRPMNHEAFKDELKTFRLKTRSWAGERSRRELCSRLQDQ
# PKA inh – blocks human protein kinase A activity | P17612 | PKA Kemptide phosphorylation, Kinase-Glo ATP luminescence | inhibition, % at 6 µM | 65,000 compounds, 0.1% hits | AID 524;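 active means inhibition above the screen-wide mean inhibition plus 3 SD, cut at about 21% in these data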
# ROCK2 blocker – inhibitors of human Rho kinase 2; O75116; purified ROCK2, Kinase-Glo ATP depletion luminescence; inhibition, % at 6 µM; 60,000 compounds, 0.35% hits;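 active means inhibition above the screen-wide mean inhibition plus 3 SD, cut at about 18% in these data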;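 further: plate controls were DMSO wells for no effect and Y-27632 control wells after no-enzyme background subtraction for full effect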
# MKP-1 inh – human dual specificity phosphatase 1 inhibition. P28562. recombinant MKP-1, OMFP hydrolysis fluorescence. inhibition, %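 (compounds tested at a single concentration somewhere between 10 and 100 µM)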. 65,000 compounds, 0.15% hits. AID 374;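 active means inhibition above about 50%, limit read from the data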;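 further: 0% = DMSO max control wells and 100% = wells with enzyme stopped by NaOH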
# Hsp90 block – displaces geldanamycin probe from tumor Hsp90 | P07900 | NCI-N417 lysate Hsp90, Cy3B-geldanamycin FP displacement | inhibition, % at 30 µM | 64,000 compounds, 0.35% hits;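 active means inhibition above 50%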;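 further: 0% = tracer plus lysate wells and 100% = tracer alone without lysate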
# Numbers without * were called inactive; u = inconclusive; x = not tested or not shown. The list is not random: actives were taken first. Their share in the collection is about 1%.
SMILES,JNK3 blocker,Cdc25B inh,PKA inh,ROCK2 blocker,MKP-1 inh,Hsp90 block
OCC1NCC(O)C(O)C1O (centres undefined),x,x,x,x,x,0.1
Cc1cc(C(F)F)n2ncc(C(=O)NCc3ccccc3C(F)(F)F)c2n1,19.1*,2.8,-4.4,-1.8,14.0,-2.8
NC(N)=N[C@@H](CCC(=O)O)C(=O)O,x,x,x,x,x,-0.5
Cc1ccc(S(=O)(=O)NCCSc2nnnn2-c2cc(C)ccc2C)cc1,2.9,-30.6,10.8,5.6,-3.0,-2.2
COc1ccc(-n2nc3c(c2NC(=O)c2cc(Br)ccc2Cl)CS(=O)C3)cc1 (centres undefined),1.0,-8.0,0.4,1.1,-2.5,-1.0
Cc1ccc(S(=O)(=O)C(CCC(=O)N2CCOCC2)S(=O)(=O)c2ccc(C)cc2)cc1,-3.3,-1.0,7.8,1.1,-8.3,87.6*
CSc1ccccc1N=Cc1nc(-c2ccccc2)oc1O,9.2,-24.3,-1.8,2.1,2.2,-0.9
Cc1ccc(C(=O)C2=C(O)C(=O)N(CCCn3ccnc3)C2c2ccc(OC(C)C)cc2)o1 (centres undefined),26.6*,7.4,0.1,-1.4,32.0,0.1
Clc1ccccc1-c1nnc2sc(-c3ccncc3)nn12,3.2,-3.6,11.1,23.3*,-1.1,-6.7
Cc1ccc(NC(=O)CSc2nnc(-c3ccc(S(=O)(=O)N4CCCC4)cc3)o2)cc1C,-0.3,-5.5,2.0,1.4,53.2*,1.9
O=c1c2ccccc2nc(-c2ccco2)n1CCCn1ccnc1,17.5*,-8.2,2.1,12.5,-8.6,-4.5
Cc1cc(Cl)ccc1OCc1nc(-c2ccc(O)cc2)n[nH]1,2.2,0.0,6.3,27.2*,0.6,-5.0
CCCc1nc(SCC(=O)Nc2cc(C)on2)c2ccccc2n1,20.6*,4.7,-1.4,-0.2,34.9,0.5
OCC1NC[C@@H](O)C(O)[C@@H]1O (some centres undefined),x,x,x,x,x,-2.3
Cc1ccccc1-n1nc(C)c2cc(C(=O)N3CCOCC3)sc21,23.2*,1.0,1.8,3.5,-6.2,-5.4
Cc1cc(C)c(NC(=O)C[C@H](CC(=O)O)c2cccc3ccccc23)c(C(=O)N2CCC3(CCCC3)CC2)c1,x,x,x,x,x,-1.2
CC1=CC(=C2C(=O)c3ccccc3C2=O)C=C(C)O1,10.5,-3.2,3.6,1.9,-10.4,21.9
O=C(O)c1ccc2c3c(ncnc13)-c1ccccc1C2=O,-11.9,-0.8,4.2,-2.9,-10.0,89.5*
O=C(O)c1cc(=O)c2ccc(Cl)cc2[nH]1,x,x,x,x,x,3.4
O=C1NCCCC2c3cc(O)c4ccccc4c3OC12N1CCCCC1 (centres undefined),3.5,46.0,-1.6,-2.7,39.9,94.8*
CCOC(=O)c1oc2cc(O)cc(C)c2c(=O)c1-c1cscn1,3.0,9.1,4.5,13.0,-19.3,-1.8
C(=N\c1nc2ccccc2n1CCN1CCCCC1)/c1cccs1,-1.5,0.3,4.8,19.3*,-23.9,-5.1
Cc1cc(N2C(=O)CCC2=O)n(-c2ccccc2)n1,-3.8,-12.5,-5.1,-3.4,-4.2,-2.1
CN(C)C(=O)/N=N/C(=O)N(C)C,x,x,x,x,x,5.6
COc1ccc(CC(=O)Nc2cc(C)ccn2)cc1,27.0*,-3.6,4.7,4.4,8.6,-0.7
SMILES,JNK3 blocker,Cdc25B inh,PKA inh,ROCK2 blocker,MKP-1 inh,Hsp90 block
CN(C)c1ccc(N=Cc2nc(-c3ccccc3)oc2O)cc1,-4.2,10.8,0.1,1.3,7.7,54.1*
Cc1cc(N2CCOCC2)c2c(N)c(C)cc(C)c2n1,-11.7,-11.0,10.5,18.8*,1.1,-1.2
Cc1cc(O)cc(O)c1-c1onc(C(F)(F)F)c1-c1cscn1,0.1,-3.7,11.5,3.2,27.2,68.6*
CCN1C=CC(=C2C(=O)c3ccccc3C2=O)C=C1,61.9*,-4.3,-4.5,-32.0,4.3,-0.7
CC(C)C1C2CCC(C2)C1N (centres undefined),x,x,x,x,x,-2.5
CCCN1C=CC(=C2C(=O)c3ccccc3C2=O)C=C1,55.9*,9.8,-20.5,-39.7,2.0,-1.6
Cc1ccc2[nH]c3c(N4CCCCCC4)ncnc3c2c1,-1.3,13.0,5.3,8.0,-14.7,-8.6
CCCCn1c(NC(=O)c2ccc(F)cc2)c(C#N)c2nc3ccccc3nc21,3.7,79.4*,6.9,2.5,u,40.6
Cc1cc(NC(=O)CSC2=Nc3ccccc3C3=NC(Cc4ccccc4)C(=O)N23)n[nH]1 (centres undefined),36.5*,-5.5,4.0,0.9,9.7,3.0
Cc1nn(-c2ccccc2)c2sc(C(=O)N3CCCCC3)cc12,13.0,3.9,-5.5,-3.8,18.8,-2.2
CCn1c(Oc2ccc(Oc3ncc(Cl)cc3Cl)cc2)nc2c1c(=O)n(C)c(=O)n2C,-8.5,-3.5,7.8,1.2,-8.2,1.2
O=C(NCc1nc2ccccc2[nH]1)c1cccs1,28.5*,-17.9,6.6,2.4,-4.0,-1.1
NC(=O)c1sc2nc(N3CCCCC3)c3c(c2c1N)CCCC3,6.1,12.5,26.9*,42.4*,20.2,-4.5
CC12CC(NC(=O)N1c1ccc(C(=O)N3CCN(c4ccc(F)cc4)CC3)cc1)c1ccccc1O2 (centres undefined),-2.5,8.1,2.5,2.2,53.2*,0.5
CCCCN1CCC(COC(=O)c2cc(Cl)c(N)c3c2OCCO3)CC1,x,x,x,x,x,2.6
Cc1nc(SCC(=O)N2CCN(c3ccccc3)CC2)c2c(=O)n(C)c(=O)n(C)c2n1,-2.0,-6.6,-2.1,0.6,14.3,-2.2
COc1ccccc1NC(=O)COc1ccc(CO)cc1Cl,18.6*,-12.6,6.5,0.0,21.4,-6.1
Cc1ccnc(NC(=O)CCC2CCCCC2)c1,7.6,-18.7,11.1,6.8,2.6,-2.1
CCCc1nc(SCC(=O)N2CCCC2)c2ccccc2n1,17.4*,-17.5,4.8,0.5,5.6,-1.2
Nc1ncnc2c1nc(Sc1ccc(Cl)cc1)n2C1OC2COP(=O)(O)O[C@@H]2[C@@H]1O (some centres undefined),x,x,x,x,x,2.6
Cc1cc(NC(=O)CSc2nc(CCC3CCCC3)nc3ccccc23)no1,2.1,-6.3,-2.4,1.6,-14.4,0.5
CCNC(=O)C1OC(n2cnc3c(NCc4ccccc4)ncnc32)C(O)C1O (centres undefined),x,x,x,x,x,3.8
O=C(CSc1nc2ccccc2nc1SCC(=O)N1CCCCC1)N1CCCCC1,6.2,-6.9,6.7,4.0,3.0,-1.6
CCOc1ccc(NC(=O)CN2C(=O)C3CCCN3C2=O)cc1 (centres undefined),17.2*,-7.1,0.8,-7.8,-2.8,-1.4
Nc1cc(N)c(OCC(F)(F)F)cc1OCC(F)(F)F,-9.5,11.4,-8.5,0.3,-6.0,89.2*
COc1cc(N)c2ncccc2c1,x,x,x,x,x,17.5
COc1ccc2c(c1)c(CC(=O)O)c(C)n2Cc1ccc(F)cc1,x,x,x,x,x,-2.6
Brc1ccc(-c2nn3c(-c4ccco4)nnc3s2)o1,24.8*,-6.8,0.5,3.9,-15.6,-1.1
Cc1ccc(C)c(-n2nnnc2SCC(=O)c2ccc3c(c2)NC(=O)CO3)c1,3.8,-6.1,-2.7,1.5,52.3*,-6.0

# Assay outcomes deposited in PubChem by several laboratories.
